# Reference: PubChem BioAssay
# Calls of active or inactive are those of the source.
# How the values were obtained:
# Albumin (Bos taurus) = Albumin (Bos taurus) (UniProt P02769); experiment: bovine serum albumin binders on microarray, profiling panel, artefact control for SMM control protein annotation, biochemical, small-molecule microarray, Alexa647 label, 635/667 nm fluorescence (AID 1118); settings: BSA-A647 binding, fluorescence 635 nm, higher = more signal;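 further: score merges 667 nm emission intensity and signal-to-noise per printed compound spot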
# Chain of Albumin (Bos taurus) (P02769 whole entry, looked up): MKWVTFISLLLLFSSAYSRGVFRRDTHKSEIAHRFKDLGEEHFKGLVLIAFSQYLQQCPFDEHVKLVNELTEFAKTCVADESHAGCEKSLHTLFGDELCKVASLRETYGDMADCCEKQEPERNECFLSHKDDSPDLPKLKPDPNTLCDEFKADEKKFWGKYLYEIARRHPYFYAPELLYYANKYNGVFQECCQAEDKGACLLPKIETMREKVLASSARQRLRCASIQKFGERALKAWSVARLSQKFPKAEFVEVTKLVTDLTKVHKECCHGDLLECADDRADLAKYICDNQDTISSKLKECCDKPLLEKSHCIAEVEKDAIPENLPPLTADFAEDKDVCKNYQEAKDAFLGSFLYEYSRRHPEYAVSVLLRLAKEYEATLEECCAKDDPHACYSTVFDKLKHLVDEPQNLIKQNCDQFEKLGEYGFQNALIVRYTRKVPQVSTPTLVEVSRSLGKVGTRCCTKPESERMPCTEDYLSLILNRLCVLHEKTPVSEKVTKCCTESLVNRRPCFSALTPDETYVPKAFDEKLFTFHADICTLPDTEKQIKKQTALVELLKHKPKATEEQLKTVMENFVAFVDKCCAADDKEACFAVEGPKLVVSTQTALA
# [1] = small-molecule microarray binders of probe aXIP, primary screen, biochemical, NeuroSMM set, 635/667 nm fluorescence (AID 1119); settings: higher = more signal, called active from +8 up or from −8 down;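 further: probe is the protein aXip251-270 applied at 1 µg/mL to compound-printed slides; binding of probe to printed compounds measured as 667 nm fluorescence plus signal to noise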
# [2] = small-molecule binders of probe aNOTCH3, primary screen, biochemical, small-molecule microarray, 635/667 nm fluorescence (AID 1120); settings: higher = more signal;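 further: probe is a biotin-tagged antibody raised against NOTCH3 rather than NOTCH3 protein; score merges spot fluorescence near 667 nm with spot signal to noise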
# [3] = small-molecule binders of probe aNOTCH2, primary screen, biochemical, small-molecule microarray, 635/667 nm fluorescence (AID 1121); settings: higher = more signal;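 further: score merges feature fluorescence read at 667 nm with its signal to noise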
# [4] = molecular target: Carbonic anhydrase 2 (Homo sapiens) (UniProt P00918); experiment: CAII small-molecule binders, profiling panel, biochemical, small-molecule microarray, Alexa647-labelled CAII (AID 1122); settings: CAII-A647 binding fluorescence, higher = more signal
# [5] = COS7 lysate on small-molecule microarray, probe aHis, 635 nm (AID 1123); settings: COS7 cell lysate, fluorescence, higher = more signal;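 further: z-score combines 667nm fluorescence intensity with signal-to-noise per printed compound spot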
# [6] = compound binding in COS7 lysate, probe aLAP1, primary screen, cell lysate, small-molecule microarray (AID 1124); settings: probe aLAP1, fluorescence, higher = more signal;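 further: lysate comes from COS7 cells expressing LAP1 and is applied at 0.3 µg/mL; score merges spot fluorescence near 667 nm with signal-to-noise over triplicate slides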
# Sam68 (KHDRBS1) = experiment: Sam68 small-molecule binders, primary screen, biochemical, small-molecule microarray, 635 nm fluorescence (AID 1125); settings: small-molecule microarray binding, higher = more signal;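 further: score merges 667 nm channel intensity with signal to noise over triplicate slides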
# [7] = system: Chordin-like protein 2 (CHRDL2); experiment: CHRDL2 small-molecule binders, primary screen, biochemical, small-molecule microarray, 635 nm fluorescence (AID 1126); settings: small-molecule microarray binding, fluorescence 635 nm; higher = more signal;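 further: printed compound slides probed with Chrdl2 protein at 4 µg/mL for 1 h at 4 C; score merges 667 nm emission intensity with signal to noise over three replicate slides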
# [8] = molecular target: Concanavalin-A (Canavalia ensiformis) (UniProt P02866); experiment: ConA small-molecule binders, primary screen, artefact control for SMM control protein annotation, biochemical, small-molecule microarray, Alexa647 label, 635 nm (AID 1127); settings: ConA-A647 binding fluorescence, higher = more signal;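 further: z combines 667 nm emission intensity with signal-to-noise across three replicate slides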
# Chain of Concanavalin-A (Canavalia ensiformis) (P02866 whole entry, looked up): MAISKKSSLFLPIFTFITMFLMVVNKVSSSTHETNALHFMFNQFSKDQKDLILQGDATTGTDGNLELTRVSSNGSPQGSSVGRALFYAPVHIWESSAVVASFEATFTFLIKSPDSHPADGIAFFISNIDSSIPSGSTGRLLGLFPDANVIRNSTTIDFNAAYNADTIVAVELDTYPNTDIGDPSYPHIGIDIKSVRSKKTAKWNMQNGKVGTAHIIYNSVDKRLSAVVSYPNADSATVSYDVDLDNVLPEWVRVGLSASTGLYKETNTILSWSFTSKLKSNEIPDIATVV
Structure (SMILES),composite z-score (Albumin (Bos taurus)),composite Z-score [1],composite z-score [2],composite z-score [3],composite z-score [4],composite z-score [5],composite z-score [6],composite z-score (Sam68 (KHDRBS1)),composite z-score [7],composite z-score [8]
COC(=O)[C@@]1(Cc2ccc(F)cc2)[C@H]2c3cc(C(=O)N(C)C)n(Cc4cc(C)n(C)n4)c3C[C@H]2CN1C(=O)c1ccccc1,1.03,0.467 (inactive),0.19,0.0552,0.806,3.08,0.738,1.31,-0.141,1.01
CC(=CC1CCCCC1)[C@@H](NC(=O)c1cccnc1)c1ccc(-c2ccccc2)cc1,0.513,-0.8 (inactive),-0.118,-0.0665,0.0804,1.24,-0.264,-0.649,-0.531,0.132
COCCOC(=O)N1C(=O)[C@@]2(c3cc(C#CCCO)ccc31)[C@H](c1ccc(OCCO)cc1)N1[C@H](c3ccccc3)[C@H](c3ccccc3)OC(=O)[C@H]1[C@@H]2C(N)=O,0.482,0.606 (inactive),-0.0117,-0.0567,0.588,1.93,-0.591,1.29,0.437,1.17
COc1ccc([Si](C)(C)[C@@H]2[C@@H](CC(=O)N3CCC[C@H]3CO)O[C@]3(C(=O)N(Cc4cccc(I)c4)c4ccccc43)[C@H]2C)cc1,-0.392,0.119 (inactive),0.175,-0.0956,0.644,0.066,0.0817,1.31,1.45,0.938
COC(=O)C(CC#Cc1ccc2c(c1)[C@]1(C(=O)N2)[C@H](c2ccccc2OCCO)N2[C@H](c3ccccc3)[C@H](c3ccccc3)OC(=O)[C@H]2[C@@H]1C(=O)O)C(=O)OC,0.573,0.0066 (inactive),0.194,-0.1,0.367,1.7,0.375,1.3,0.132,1.09
CCCCN1CC=CC23O[C@@H]4/C=C\CCCOC(=O)C4[C@H]2C(=O)N(CCCCCO)[C@@H]3C1=O (stereo not given in full),-1.09,0.414 (inactive),-0.326,-0.192,0.754,-0.494,0.85,-1.12,-0.722,-1.22
CC(C)NC(=O)[C@@H]1c2ccccc2C(=O)N(C(C)C)[C@H]1c1ccc(CO)cc1,-0.163,-0.174 (inactive),-0.215,-0.179,0.644,2.97,0.338,0.637,-1.38,0.185
NCCCCCCNC(=O)[C@H]1C[C@H]2C(=O)N[C@@H](Cc3ccccc3)C(=O)N2[C@H]1c1cccc(OCCO)c1,0.845,-0.336 (inactive),0.0657,-0.0712,0.788,0.446,0.464,0.58,-0.431,1.03
CC(C)NC(=O)[C@@]1(Cc2ccccc2I)c2ccccc2C(=O)N(Cc2ccccc2Cl)[C@H]1c1ccc(CO)cc1,0.0517,0.786 (inactive),-0.0573,-0.0741,0.506,1.73,-0.0064,1.29,0.432,1.1
COCCCNC(=O)[C@@]1(Cc2ccccc2)N=C(c2ccc(OCCCO)cc2)O[C@H]1c1ccccc1CN=[N+]=[N-],0.884,0.294 (inactive),0.217,0.253,0.752,2.78,0.982,1.32,-1.1,1.12
COCCOC(=O)N1C(=O)[C@@]2(c3cc(C#Cc4ccc(OC)cc4)ccc31)[C@H](c1ccc(O)cc1)N1[C@H](c3ccccc3)[C@H](c3ccccc3)OC(=O)[C@H]1[C@@H]2C(=O)Nc1nc2ccccc2s1,0.576,0.303 (inactive),-0.0299,-0.124,0.537,1.54,-0.0159,1.3,0.0727,1.16
O=C1C2C=CC(C(O)c3ccc4c(c3)OCO4)N(Nc3ccc([N+](=O)[O-])cc3)C2C(=O)N1c1ccccc1 (stereo not given),0.854,-0.0054 (inactive),0.0225,-0.104,0.699,1.15,0.345,0.597,-0.0385,0.813
C#CCN1[C@H](/C=C/C2CC2)[C@H](Cc2ccccc2)OC(=O)[C@@H]1Cc1ccccc1,-0.159,-0.95 (inactive),-0.124,-0.0759,0.2,0.24,0.092,0.257,0.509,0.0816
O=C1C2C=CC(C(O)c3cc(C(F)(F)F)cc(C(F)(F)F)c3)N(Nc3ccccc3)C2C(=O)N1c1ccccc1 (stereo not given),-0.0814,0.837 (inactive),0.0435,-0.101,0.723,2.51,-0.233,1.04,-0.357,-0.236
CC=CC(O)C1C=CC2C(=O)N(C)C(=O)C2N1N(c1ccccc1)c1ccccc1 (stereo not given),0.803,-0.222 (inactive),0.0864,0.0843,0.837,-0.213,0.198,-0.113,0.686,0.555
O=C1O[C@H](c2ccccc2)[C@H](c2ccccc2)N2[C@H]1[C@@H](C(=O)NC[C@H](O)c1ccccc1)[C@]1(C(=O)Nc3ccccc31)[C@H]2c1ccc(O)cc1,0.626,-0.35 (inactive),-0.0328,-0.0629,0.66,1.19,0.463,0.959,1.23,1.01
C=C(CCCC)C(=O)CC[C@H](OC(=O)c1cccnc1)c1ccc(OCCO)cc1,0.0514,0.197 (inactive),-0.0076,-0.14,0.72,-0.0099,0.022,0.567,0.191,-0.421

Structure (SMILES),composite z-score (Albumin (Bos taurus)),composite Z-score [1],composite z-score [2],composite z-score [3],composite z-score [4],composite z-score [5],composite z-score [6],composite z-score (Sam68 (KHDRBS1)),composite z-score [7],composite z-score [8]
COc1cc2c(cc1O)C(c1cccs1)N(Cc1cccc(OC(F)(F)F)c1)CC2 (stereo not given),0.899,0.934 (inactive),-0.128,-0.148,0.78,2.6,0.336,1.15,0.375,0.127
COC(=O)[C@@]1(Cc2ccc(OC)cc2)[C@H]2c3cc(C(=O)N4CCCC4)n(CCSCCO)c3C[C@H]2CN1C(=O)c1ccccc1,0.905,0.228 (inactive),0.211,0.0312,0.678,3.24,0.247,0.657,-0.633,0.941
O=C(O)[C@@]1(CCS(=O)(=O)c2ccccc2)N=C(c2ccc(OCCCO)cc2)O[C@H]1c1ccccc1,0.978,-0.83 (inactive),0.156,-0.0331,0.864,2.21,-0.334,1.2,-0.765,0.766
O=C1[C@@]23C=C(Br)[C@H](C[C@@H]2COC3)[C@]12CO2,-0.742,-0.222 (inactive),-0.0187,-0.0176,-0.762,0.638,-0.447,-2.61,-0.323,-1.79
COc1ccc([C@H]2C[C@H]3C(I)=C[C@@H]2C(=O)[C@]32CO2)cc1,-0.63,-0.617 (inactive),0.0242,-0.156,-0.267,-0.442,-0.154,-0.889,0.189,-0.0546
COc1ccc(NN2C(C(O)c3ccc(N(C)C)cc3)C=CC3C(=O)N(C4CCCCC4)C(=O)C32)cc1 (stereo not given),0.906,-0.247 (inactive),0.391,0.0992,0.689,2.13,0.414,1.31,0.212,1.16
C[C@H]1C2[C@H](Cc3ccccc3)NC(=O)[C@]23C(=O)NCC(=O)N2CCC[C@H]2C(=O)NC/C=C/CCC/C=C/C3[C@@H]2O[C@]12C (stereo not given in full),-0.677,-0.695 (inactive),-0.136,-0.179,-0.17,-0.18,0.053,-1.51,-0.143,-1.27
CC(C)CNC(=O)[C@@]1(Cc2ccccc2I)c2ccccc2C(=O)N(Cc2ccccc2C(F)(F)F)[C@H]1c1ccc(CO)cc1,0.212,0.117 (inactive),-0.234,0.0344,0.417,0.959,0.393,0.432,-0.731,-0.0801
CO[C@H]1O[C@H](CO)[C@@H](OC(=O)Nc2ccc(Oc3ccccc3)cc2)[C@H](OC(=O)Nc2ccc3c(c2)OCO3)[C@@H]1OC(=O)Nc1ccc2c(c1)OCO2,0.277,1.29 (inactive),0.327,0.0248,0.333,2.02,0.869,1.3,0.335,1.18
O=C(CS)NCCCCCNC(=O)[C@H]1C[C@H]2C(=O)NCC(=O)N2[C@H]1c1ccc(O)cc1,-0.366,0.161 (inactive),-0.372,-0.185,0.281,-0.29,-0.474,-1.3,-0.559,-0.0836
O=C1[C@H]2C=C(Br)[C@H](C[C@@H]2OCCCCCCO)[C@@]12CO2,-0.699,0.926 (inactive),0.265,-0.0064,-0.382,-0.469,0.206,-0.733,0.0547,-1.57
CC(c1ccccc1)C(O)C1C=CC2C(=O)N(C)C(=O)C2N1NC(=O)OC(C)(C)C (stereo not given),0.974,0.741 (inactive),0.148,-0.0159,0.695,2.53,0.857,1.3,-0.338,1.12
CC(C)C(=C=CC[C@H](O)c1ccc(CO)o1)CCO,0.906,0.304 (inactive),-0.111,-0.148,0.756,0.514,0.792,0.856,0.0622,0.828
COCC(=C=CC[C@@H](O)c1ccc(OCCO)cc1)C[C@@H](O)c1ccccn1,0.762,-0.628 (inactive),-0.0947,-0.157,0.532,0.528,-0.517,0.472,0.141,0.403
CCOc1ccc(N2C(=O)CSC2c2cccc([N+](=O)[O-])c2)cc1 (stereo not given),0.954,0.625 (inactive),0.133,-0.14,0.36,1.63,0.181,0.829,0.428,0.789
C=CCNC(=O)[C@H]1[C@@H]2C(=O)O[C@@H](c3ccccc3)[C@@H](c3ccccc3)N2[C@@H](c2ccc(O)cc2)[C@]12C(=O)Nc1ccc(C#CCCO)cc12,0.138,-0.157 (inactive),-0.112,-0.198,0.656,-0.0099,0.75,-0.319,-0.559,-0.065
